First the molecules themselves.
T1: UNK ZnF1-3 (human, UniProt Q9C0B0 31-174)
T1 sequence: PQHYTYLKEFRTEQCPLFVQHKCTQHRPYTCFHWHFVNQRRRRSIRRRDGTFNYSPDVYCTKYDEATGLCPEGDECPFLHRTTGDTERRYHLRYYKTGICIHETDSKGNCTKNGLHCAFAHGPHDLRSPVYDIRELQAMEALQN

B1: chr7:54825262:54825263:-_ENSG00000132432_ENST00000352861|hu_hu|hu_hu_hu_mus_False|68_108 (ssRNA)
RNA: GGGAGUUCUACAGUCCGACGAUCCUGACUUGGCUCAUCCACAAACUGCAUUACCUGAUCCAUGUUUUACCCAACCGGGAUUGAGAGCGUAGAGACACGUAGCUCAGGAGAGAACCGAGCCCAACGGAACCGGAAGCUGGCAACCAACAGAGGAUUGAGCAUCA
B2: chr5:73697939:73697940:+_ENSMUSG00000029152_ENSMUST00000031038|mus_mus|motif|central (ssRNA)
RNA: GGGAGUUCUACAGUCCGACGAUCUCCUUGGGCAAUAUGGUCAGUAAUACCAGUGGGAGUGGACUCGUUCAUAGAAGCACGGAAUGGAAUUGGCUCAUAACGAGGAAGCGCCUCCUUUUCUAUGUUGUCUGCUGCUGGAGAUGUCAACAGAGGAUUGAGCAUCA
B3: chr10:98281081:98281082:-_ENSG00000077147_ENST00000371142|hu_mus|motif|central (ssRNA)
RNA: GGGAGUUCUACAGUCCGACGAUCAUCGCAAUACAGUCCCCCAGUCAGUCUGUACAUCCAAAUGCAUCCAGGAACCGGCACCGGCGCGACAUUAUUAAUGUUAUAUACAUUUAUUGCCCCCCUUGUUUUGUUUAAUAAUUUCUUCAACAGAGGAUUGAGCAUCA
B4: chr2:47388980:47388981:-_ENSG00000143933_ENST00000272298|hu_mus|hu_hu_hu_mus_True|68_98 (ssRNA)
RNA: GGGAGUUCUACAGUCCGACGAUCUUCAUCUGUUAACUUCUCUCCAAGGUUUGUCAUCACAUGGCGAAGUUCUGCAGCACUAAUAUAGCCAUUGCCAUCCUUAUCAAACACACGGAAUGCUUCUCUAAUCUCUUCUUCACUGUCCAACAGAGGAUUGAGCAUCA
B5: 132634964_132635084_86_5pUTR_ENSMUSG00000030750_ENSMUST00000033006|mouse|control|control (ssRNA)
RNA: GGGAGUUCUACAGUCCGACGAUCCCCGCCUCCAGGGCGGAGAGAUCGCCAGACUGGAGCUCCUACUGGUGGGCUACGCGCAUUCUCCCGCUCACCAGCGGAGUACUUCCGUUUUCCCCGCCCGCUCUGUUGCUAUGGCGCCUUCAACAGAGGAUUGAGCAUCA
B6: chr2:24222969:24222970:+_ENSG00000173960_ENST00000309033|hu_mus|FALSE|FALSE (ssRNA)
RNA: GGGAGUUCUACAGUCCGACGAUCAUUAAUGACACAGCUAUUUAAUGUCAUAUUGGCUAACUAAUAUUUGAAAAAUAGGUAUUUUUUUCUGAAUAGCCUGUUGAGAAAAAUGCACUGACCCUGGCUUAGAGCCAUGUCACUCUCCAACAGAGGAUUGAGCAUCA

Whole data set: some 24,000 sequences, median “enrichment r” near 0.99, cut for the highest 2% near 3.7. Many of the other results were omitted from the sample, so the highest values are more common in it than they were.

This assay has as its target T1, UNK ZnF1-3. Description: nsRBNS (natural sequence RNA bind-n-seq); RBNS binding buffer (assumed for nsRBNS): 25 mM Tris pH 7.5, 150 mM KCl, 3 mM MgCl2, 0.01% Triton X-100, 500 ug/ml BSA, 20 U/ml SUPERase-In, 4 C; UNK is unkempt and MSI1 is Musashi-1; names of the RNAs are library labels; protein concentration not given here; high values mean tight binding.
As for B1, the binding signal was 1.72 enrichment R. To B2 belongs 1.27 enrichment R; to B3, 1.36 enrichment R; to B4, 0.882 enrichment R. In the case of B5, the binding signal was 0.567 enrichment R. To B6 belongs 0.836 enrichment R.

Source of the values: publication PMC12136788.
